Assay [1] can be described thus: HepG2 liver cancer cell viability effects, profiling panel, resazurin fluorescence, 24 h, PK04 Diversity Set (AID 1172). Also: test concentration not given here. To be noted: higher = more signal.
A short description of assay [2]: basal S. cerevisiae growth modulation, no modifier, primary screen, OD600, strain BY4716, 24 h, basal condition (AID 1173). The following applies: OD600, 24 h, higher = more signal, called active from +8 up or from −8 down.
The nature of assay [3]: MM1S myeloma cell viability, profiling panel, resazurin fluorescence, basal, 24 h, PK04 Diversity Set (AID 1174).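 Also: MM1S multiple myeloma cell line; test concentration not given here.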 To be noted: higher = more signal, called active from +8 up or from −8 down. Background: Alamar Blue is a resazurin reagent that responds to reducing activity.
For assay [4], the target named is Dihydroorotate dehydrogenase (quinone), mitochondrial (Plasmodium falciparum (isolate 3D7)) (UniProt Q08210). Description: PfDHODH enzyme inhibitors, primary screen, biochemical, C-terminal His tag, absorbance 600 nm (AID 1175).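 Also: recombinant parasite enzyme with a five histidine tag at its C terminus; test concentration not given here.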 The following applies: DCIP absorbance 600 nm, higher = more signal, called active from +8 up or from −8 down.
Dihydroorotate dehydrogenase (quinone), mitochondrial (Plasmodium falciparum (isolate 3D7)), sequence (Q08210 whole entry, looked up): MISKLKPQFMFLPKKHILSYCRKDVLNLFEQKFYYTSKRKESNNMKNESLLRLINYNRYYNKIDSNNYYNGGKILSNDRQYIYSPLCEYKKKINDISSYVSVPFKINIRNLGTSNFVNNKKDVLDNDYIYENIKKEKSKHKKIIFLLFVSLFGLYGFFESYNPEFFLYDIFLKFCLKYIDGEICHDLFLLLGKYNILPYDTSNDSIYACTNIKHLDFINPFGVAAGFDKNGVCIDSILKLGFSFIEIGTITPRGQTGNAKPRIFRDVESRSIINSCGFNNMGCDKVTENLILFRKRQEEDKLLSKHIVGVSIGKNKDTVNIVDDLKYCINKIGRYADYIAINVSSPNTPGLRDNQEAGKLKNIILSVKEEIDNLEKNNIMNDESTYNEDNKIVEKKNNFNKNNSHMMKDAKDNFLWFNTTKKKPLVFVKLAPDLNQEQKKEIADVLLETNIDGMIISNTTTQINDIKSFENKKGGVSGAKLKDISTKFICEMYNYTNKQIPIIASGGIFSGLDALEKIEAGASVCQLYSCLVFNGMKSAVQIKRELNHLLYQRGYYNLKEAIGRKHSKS
A short description of assay [5]: P. aeruginosa biofilm formation inhibitors, primary screen, strain PAO1, LB-PBS medium, absorbance 600 nm (AID 1176). Also: test concentration not given here. To be noted: P. aeruginosa PAO1 growth/biofilm, A600, 12 h; higher = more signal.
Assay [6] can be described thus: S. cerevisiae RM11-1a growth modifiers, primary screen, strain RM11-1a, OD600, basal, 24 h (AID 1177).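 Also: cultures grown under basal conditions with no added stressor; test concentration not given here.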 To be noted: OD600, 24 h, higher = more signal, called active from +8 up or from −8 down.
Assay [7] is described as follows: E. coli acrAB mutant growth effects, primary screen, E. coli filamentation inducers, strain DRC39, OD650, 24 h (AID 1178).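 Also: growth measured as culture turbidity by optical density at 650 nm; test concentration not given here.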 To be noted: higher = more signal, called active from +8 up or from −8 down.
The nature of assay [8]: E. coli acrAB mutant growth effects, primary screen, E. coli filamentation inducers, strain DRC39, OD650, 48 h (AID 1179).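 Also: screen aims at cell division blockers that make cells filament.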 To be noted: E. coli DRC39 delta-acrAB growth, higher = more signal, called active from +8 up or from −8 down.
Assay [9] is described as follows: RPMI8226 myeloma cell viability, profiling panel, resazurin fluorescence, basal, 24 h, PK04 Diversity Set (AID 1180).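 Also: RPMI8826 multiple myeloma cell line at 5000 cells per well; test concentration not given here.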 To be noted: higher = more signal.
Assay [10] addresses E3 ubiquitin-protein ligase XIAP (Homo sapiens) (UniProt P98170). Nature of the assay: XIAP binders, primary screen, biophysical, small-molecule microarray, fluorescence 635 nm (AID 1181).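 Also: score merges 667 nm emission and signal to noise over triplicate slides.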 To be noted: small-molecule microarray binding, higher = more signal.

Activity calls are given as the source filed them. Unless noted, no rule for the calls is given here.

E3 ubiquitin-protein ligase XIAP (Homo sapiens), sequence (P98170 whole entry, looked up): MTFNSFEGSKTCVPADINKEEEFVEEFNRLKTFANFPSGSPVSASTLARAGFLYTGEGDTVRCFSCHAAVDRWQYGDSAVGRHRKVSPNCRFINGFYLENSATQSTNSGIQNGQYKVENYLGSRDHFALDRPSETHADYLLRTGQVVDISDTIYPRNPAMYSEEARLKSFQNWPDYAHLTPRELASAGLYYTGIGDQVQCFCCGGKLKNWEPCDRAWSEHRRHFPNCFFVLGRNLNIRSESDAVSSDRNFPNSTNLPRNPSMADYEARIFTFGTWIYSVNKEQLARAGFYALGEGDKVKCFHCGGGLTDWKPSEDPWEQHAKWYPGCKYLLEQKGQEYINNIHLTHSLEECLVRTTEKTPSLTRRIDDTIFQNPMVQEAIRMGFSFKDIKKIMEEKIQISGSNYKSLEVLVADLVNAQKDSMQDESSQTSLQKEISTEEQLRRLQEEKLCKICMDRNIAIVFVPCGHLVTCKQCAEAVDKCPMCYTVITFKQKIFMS

For the molecule `COC(=O)[C@@]1(Cc2ccc(OC)cc2)[C@H]2c3cc(C(=O)N4CCCC4)n(Cc4ccccc4)c3C[C@H]2CN1C(=O)c1ccccc1`, the z-score is -2.62 in assay [1]; 1.04 (inactive) in assay [2]; -0.912 (inactive) in assay [3]; 0.219 (inactive) in assay [5]; 0.479 (inactive) in assay [6]; -0.559 (inactive) in [7]. Besides, the values for the z-score in assay [8] and in [9] were 0.0434 (inactive) and -3.16, respectively. Further, the composite z-score is -0.264 (inactive) in assay [4] and -0.065 in assay [10].

On to `C=C(COC)/C(=C/C[C@@H](OC(C)=O)c1ccc(CO)o1)c1cnc2ccccc2c1`, for which the z-score was -0.956 in [1]; -0.677 (inactive) in [2]; 0.915 (inactive) in [3]; 0.579 (inactive) in assay [5]; 0.704 (inactive) in assay [6]; 0.685 (inactive) in [7]. For the same molecule, the z-score in [8] is -0.0551 (inactive); in assay [9], 0.47. Moreover, the results for the composite z-score in assay [4] and in assay [10] were -8.64 (active) and 0.0225, respectively.

`CCCN1C(=O)[C@]2(CCS(=O)(=O)c3ccccc3)N=C(c3ccc(OCCCO)cc3)O[C@@H]2c2ccccc21`: the z-score in [1] was -0.264; in assay [2] it was -0.443 (inactive); in assay [3], -0.278 (inactive); in assay [5] it was 0.0279 (inactive); in [6], 0.492 (inactive); in assay [7], 1.82 (inactive). The values for the z-score in assay [8] and in assay [9] were 0.544 (inactive) and -0.967, respectively. Besides, the composite z-score in assay [4] is 0.507 (inactive); in assay [10], -0.0773.

As to `O=C1NC(=O)C2C1C=CC(C(O)Cc1ccccc1)N2Nc1ccc(Cl)cc1Cl` (stereo not given), the z-score in assay [1] was -0.985; in [2], -7.58 (inactive); in assay [3] it was -1.56 (inactive); in [5] it was 0.53 (inactive); in assay [6] it was 0.181 (inactive); in assay [7], -0.655 (inactive). The z-score in [8] was -0.603 (inactive); in assay [9], -1.04. In addition, the composite z-score in [4] was -0.276 (inactive); in assay [10], 0.13.

Consider `C=CCNC(=O)[C@H]1[C@@H]2C(=O)O[C@@H](c3ccccc3)[C@@H](c3ccccc3)N2[C@@H](c2ccc(O)cc2)[C@]12C(=O)N(C(=O)OCCOC)c1ccc(C#CCNC(N)=O)cc12`, for which the z-score in assay [1] is -0.173; in assay [2], 0.516 (inactive); in assay [3] it was 0.244 (inactive); in assay [5], 0.911 (inactive); in [6], 1.14 (inactive); in assay [7], 0.204 (inactive). Besides, the values for the z-score in assay [8] and in assay [9] were -0.135 (inactive) and -0.17, respectively. Also, the values for the composite z-score in assay [4] and in [10] were 0.132 (inactive) and -0.219, respectively.

Consider `O=C1O[C@H](c2ccccc2)[C@H](c2ccccc2)N2[C@H]1[C@@H](C(=O)O)[C@]1(C(=O)Nc3ccc(C#CC4=CCCCC4)cc31)[C@H]2c1ccccc1OCCO`, for which the z-score is -1.19 in [1]; -1.17 (inactive) in assay [2]; -5.12 (inactive) in [3]; 2.36 (inactive) in assay [5]; 1.73 (inactive) in assay [6]; -0.0532 (inactive) in assay [7]. Moreover, the z-score in [8] was 0.0958 (inactive); in [9], -6.63. Moreover, the composite z-score was -6.35 (inactive) in assay [4] and -0.102 in [10].

Consider `COC(=O)[C@@]1(Cc2ccc(OC)cc2)[C@H]2c3cc(C(=O)N(C)C)n(CCN4CNCC4=O)c3C[C@H]2CN1C(=O)c1ccccc1`, for which the z-score in [1] was 0.642; in assay [2] it was 0.124 (inactive); in assay [3], 0.622 (inactive); in assay [5], 0.371 (inactive); in assay [6] it was -0.188 (inactive); in assay [7] it was 0.479 (inactive). Moreover, the z-score in [8] was -0.318 (inactive); in assay [9], 0.777. For the same molecule, the composite z-score was -0.72 (inactive) in assay [4] and 0.597 in assay [10].

With `CCOC(=O)[C@H]1C/C=C/C[C@H](C(=O)OCC)C(=O)O[C@H]2[C@@H](OC)O[C@H](CO)[C@@H](OC(=O)Nc3cccc(F)c3)[C@@H]2OC1=O`, the z-score is -5.49 in [1]; -0.218 (inactive) in [2]; -9.05 (active) in assay [3]; 1.74 (inactive) in assay [5]; 1.84 (inactive) in assay [6]; 0.675 (inactive) in [7]. Further, the z-score in [8] was 1.23 (inactive); in assay [9] it was -7.34. Further, the values for the composite z-score in assay [4] and in [10] were -0.0103 (inactive) and 0.125, respectively.

As for `COc1ccc(C(=O)Nc2ccc(CN3C(=O)[C@@]4(O[C@@H](CC(=O)N5CCC[C@H]5CO)[C@H]([Si](C)(C)c5ccc(OC)cc5)[C@H]4C)c4ccccc43)cc2)cc1`, the z-score in assay [1] was 0.294; in assay [2] it was -0.871 (inactive); in assay [3], -0.675 (inactive); in assay [5], 1.58 (inactive); in assay [6] it was 0.515 (inactive); in [7] it was 1.28 (inactive). In addition, the values for the z-score in assay [8] and in assay [9] were 1.26 (inactive) and -0.677, respectively. Moreover, the composite z-score in assay [4] was -6.57 (inactive); in assay [10], 0.0774.

On to `Cc1ccc(S[C@]2(C(=O)NC(C)C)CC(=O)N(Cc3ccccc3Cl)[C@@H]2c2ccc(CO)cc2I)cc1`, for which the z-score is 0.36 in [1]; -3.93 (inactive) in assay [2]; -2.83 (inactive) in assay [3]; 0.723 (inactive) in assay [5]; -1.89 (inactive) in [6]; 0.0051 (inactive) in [7]. The z-score is -0.465 (inactive) in assay [8] and -2.24 in [9]. Further, the composite z-score in [4] is -0.766 (inactive); in [10], -0.074.

As for `COCCOC(=O)N1C(=O)[C@@]2(c3cc(C#CCCO)ccc31)[C@H](C(=O)N1CCN(c3ncccn3)CC1)[C@H]1C(=O)O[C@H](c3ccccc3)[C@H](c3ccccc3)N1[C@@H]2c1ccccc1OCCO`, the z-score is 0.906 in [1]; 0.674 (inactive) in [2]; 0.399 (inactive) in assay [3]; -0.116 (inactive) in [5]; 1.36 (inactive) in assay [6]; 0.111 (inactive) in assay [7]. For the same molecule, the z-score is -0.776 (inactive) in assay [8] and 0.485 in assay [9]. Also, the composite z-score in [4] is -0.237 (inactive); in [10] it was -0.0312.

For the origin of these results see PubChem BioAssay.
